Inhibition data for 15 compounds are collected here from ChEMBL document CHEMBL1157539, “Thousands of chemical starting points for antimalarial lead identification” (Nature, 2010).

What all share (format): functional
The subject of assay [1] is Plasmodium falciparum. The assay is described as follows: GSK_TCMDC: Inhibition of Plasmodium falciparum 3D7 in whole red blood cells, using parasite LDH activity as an index of growth. Test compounds present at 2uM.
In assay [2] the test system is Plasmodium falciparum. Nature of the assay: GSK_TCMDC: Inhibition of Plasmodium falciparum Dd2 in whole red blood cells, using parasite LDH activity as an index of growth. Test compounds present at 2uM.
The subject of assay [3] is HepG2. Nature of the assay: GSK_TCMDC: Percent inhibition of human HepG2 cell line. Test compounds present at 10uM.

What is called Inhibition is how much of the control response was suppressed. A lower Inhibition goes with a response near the control. Take `O=C(/C=C/c1ccc(Cl)c(Cl)c1)NCCCCN1CCCN(C(=O)Nc2cc(Cl)cc(Cl)c2)CC1`: the Inhibition in assay [1] amounted to 97%; in assay [2] it was 1%; in assay [3], 21%.
For `CCOC(=O)c1cnc2c(OC)cc(OC)c(Cl)c2c1Nc1cccc(C)c1`, in that order: 95%, 20% and 0%.
Turning to `Cc1ccc(CON2C(=N)N=C(N)NC2(C)C)cc1C.Cl`, the Inhibition in assay [1] is reported as 92%; in assay [2], 88%; in assay [3], 64%.
Consider `COc1ccc(-n2nc(C)cc2C(=O)NCc2ccc(-c3c(C)noc3C)cc2)cc1`, for which the values for the Inhibition in assay [1], in assay [2] and in assay [3] were 100%, 92% and 3%, respectively.
The matching figures for `Cn1cc(CN2CCC(OC(c3ccccc3)c3ccc(Cl)cc3)CC2)cn1` (stereo not given): 94%, 61% and 39%.
Consider `Nc1nc(N)c2c(ccc3nn(C4CCCC4)cc32)n1`, for which the Inhibition in assay [1] amounted to 97%; in assay [2], 3%; in assay [3], 44%.
The matching figures for `CCOC(=O)c1ccc(N(CCCN(CCCN(c2ccc(C(=O)OCC)cc2)S(=O)(=O)c2ccc(C)cc2)CCc2ccc(O)cc2)S(=O)(=O)c2ccc(C)cc2)cc1`: 96%, 74% and 0%.
Regarding `COc1ccccc1NC(=O)CSc1nc2cccnc2n1-c1ccccc1OC`, the Inhibition in assay [1] was 94%; in assay [2] it was 91%; in assay [3], 0%.
For `CC(C)CNCc1cccc(-c2ccc(CNc3ccc4ncccc4c3)cc2)c1.O=C(O)C(F)(F)F`, in that order: 94%, 32% and 13%.
The matching figures for `O=C(Cc1ccc(-n2cnnn2)cc1)N(Cc1cncn1Cc1cccc(C(F)(F)F)c1)CC1CC1`: 86%, 0% and 0%.
Turning to `O=C(Cc1cccc(OCCCN(Cc2cccc(C(F)(F)F)c2Cl)CC(c2ccccc2)c2ccccc2)c1)NCc1ccco1`, the values for the Inhibition in assay [1], in assay [2] and in assay [3] were 94%, 84% and 2%, respectively.
Take `O=C(Nc1cccc(-c2ccc(-c3nc4cc(F)ccc4[nH]3)s2)c1)c1ccncc1`: the values for the Inhibition in assay [1], in assay [2] and in assay [3] were 96%, 29% and 74%, respectively.
For `N#Cc1ccc(N(CCOc2ccc(Cl)c(Cl)c2)Cc2ccccc2C(F)(F)F)cc1C(F)(F)F`, in that order: 90%, 57% and 13%.
For `COc1cc(NC(=O)C(c2ccc(Cl)cc2)C(C)C)cc(OC)c1` (stereo not given), in that order: 99%, 98% and 5%.
The matching figures for `Cc1n[nH]c2ccc(-c3cc(OC[C@@H](N)Cc4ccccc4)cnc3-c3ccccc3OCc3cccc(F)c3)cc12.O=C(O)C(F)(F)F`: 91%, 91% and 55%.
